Laboratory results taken from ChEMBL document CHEMBL3988442, “University of Dundee, Small-Polar-MMV Screening Library” (2021).
For some of these results: Potency and affinity values are given separately.

Key:
Parameters in all cases: scale not given: direction of the effect not stated beside the values
[1] = molecular target: Protein translocase subunit SecA (Escherichia coli (strain K12)) (UniProt P10408); experiment: Assay to Identify E. coli SecA ATPase Inhibitors; format: functional; details: 30 µM
Protein translocase subunit SecA (Escherichia coli (strain K12)), sequence (P10408 whole entry): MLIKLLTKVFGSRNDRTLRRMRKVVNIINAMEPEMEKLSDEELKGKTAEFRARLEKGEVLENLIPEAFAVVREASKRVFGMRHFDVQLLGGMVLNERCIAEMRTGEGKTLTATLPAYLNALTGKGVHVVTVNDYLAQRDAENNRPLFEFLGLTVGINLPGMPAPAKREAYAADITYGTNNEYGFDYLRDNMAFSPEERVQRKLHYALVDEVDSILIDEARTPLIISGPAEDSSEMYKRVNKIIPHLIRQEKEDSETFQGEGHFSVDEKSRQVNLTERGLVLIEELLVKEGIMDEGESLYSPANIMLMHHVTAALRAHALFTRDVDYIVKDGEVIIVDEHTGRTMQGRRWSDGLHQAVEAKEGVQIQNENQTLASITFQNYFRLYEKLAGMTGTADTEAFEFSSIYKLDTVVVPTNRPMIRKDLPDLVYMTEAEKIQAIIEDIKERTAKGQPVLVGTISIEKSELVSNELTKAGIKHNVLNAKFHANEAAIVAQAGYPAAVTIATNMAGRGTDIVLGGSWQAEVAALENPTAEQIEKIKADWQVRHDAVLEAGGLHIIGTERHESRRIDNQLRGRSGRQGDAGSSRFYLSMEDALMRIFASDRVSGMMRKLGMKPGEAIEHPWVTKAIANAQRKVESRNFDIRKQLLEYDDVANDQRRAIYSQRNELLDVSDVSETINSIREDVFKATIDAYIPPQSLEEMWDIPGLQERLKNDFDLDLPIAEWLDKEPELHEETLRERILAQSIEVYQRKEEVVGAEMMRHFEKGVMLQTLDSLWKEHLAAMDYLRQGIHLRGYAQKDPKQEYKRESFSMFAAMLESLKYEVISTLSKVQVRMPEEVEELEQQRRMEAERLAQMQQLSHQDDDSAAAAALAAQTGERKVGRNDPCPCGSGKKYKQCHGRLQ

[2] = molecular target: T1, Ubiquitin-activating enzyme e1, putative (Leishmania donovani (strain BPK282A1)) (UniProt E9BSI1); experiment: Leishmania donovani Ubiquitin Activating Enzyme (LdE1); format: functional; details: 30 µM
T1 sequence (whole entry): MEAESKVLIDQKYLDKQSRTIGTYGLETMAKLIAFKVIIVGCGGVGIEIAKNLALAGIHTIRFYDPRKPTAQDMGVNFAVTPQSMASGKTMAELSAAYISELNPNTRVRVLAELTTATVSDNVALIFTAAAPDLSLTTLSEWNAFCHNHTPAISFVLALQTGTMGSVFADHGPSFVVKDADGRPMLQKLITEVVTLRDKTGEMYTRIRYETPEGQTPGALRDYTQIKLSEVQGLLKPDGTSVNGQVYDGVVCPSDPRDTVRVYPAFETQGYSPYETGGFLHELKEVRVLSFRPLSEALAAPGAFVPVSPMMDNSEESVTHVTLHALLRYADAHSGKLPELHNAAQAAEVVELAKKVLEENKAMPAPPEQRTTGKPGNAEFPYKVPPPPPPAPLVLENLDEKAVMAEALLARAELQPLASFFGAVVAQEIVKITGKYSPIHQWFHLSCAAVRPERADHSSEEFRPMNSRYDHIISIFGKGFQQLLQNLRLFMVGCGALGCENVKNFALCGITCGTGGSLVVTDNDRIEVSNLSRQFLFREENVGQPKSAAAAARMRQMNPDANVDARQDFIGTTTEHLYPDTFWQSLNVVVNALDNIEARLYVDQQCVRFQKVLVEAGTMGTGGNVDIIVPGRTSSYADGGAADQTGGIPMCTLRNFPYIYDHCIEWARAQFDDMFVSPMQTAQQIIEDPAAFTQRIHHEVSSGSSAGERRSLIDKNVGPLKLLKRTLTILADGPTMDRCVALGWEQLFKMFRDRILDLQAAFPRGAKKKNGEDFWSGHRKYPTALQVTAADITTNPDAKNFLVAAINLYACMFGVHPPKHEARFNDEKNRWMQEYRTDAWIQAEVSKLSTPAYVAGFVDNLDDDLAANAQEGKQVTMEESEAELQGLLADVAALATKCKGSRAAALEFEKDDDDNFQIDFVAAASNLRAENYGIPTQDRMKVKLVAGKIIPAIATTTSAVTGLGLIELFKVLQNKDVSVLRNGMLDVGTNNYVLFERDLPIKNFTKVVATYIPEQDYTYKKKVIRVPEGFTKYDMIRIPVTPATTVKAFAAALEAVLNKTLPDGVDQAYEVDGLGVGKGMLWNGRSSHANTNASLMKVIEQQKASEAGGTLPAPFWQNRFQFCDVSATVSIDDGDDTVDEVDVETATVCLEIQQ

[3] = molecular target: AMP-activated protein kinase, AMPK (Homo sapiens) (UniProt P54646+O43741+P54619+Q9UGJ0+Q9Y478+Q13131+Q9UGI9); experiment: AMP-dependent Kinase enzyme assay. An in vitro enzyme assay that detects ADP turnover that is directly proportional to AMPK activity. This uses naive AMPK that is activated during the assay with MK-8722; format: functional; details: 30 µM
[4] = molecular target: Sialic acid-binding Ig-like lectin 9 (Homo sapiens) (UniProt Q9Y336); experiment: Hs-Siglec9 ALPHAscreen SOP 20170721; details: 10 µM
Sialic acid-binding Ig-like lectin 9 (Homo sapiens), sequence (Q9Y336 whole entry): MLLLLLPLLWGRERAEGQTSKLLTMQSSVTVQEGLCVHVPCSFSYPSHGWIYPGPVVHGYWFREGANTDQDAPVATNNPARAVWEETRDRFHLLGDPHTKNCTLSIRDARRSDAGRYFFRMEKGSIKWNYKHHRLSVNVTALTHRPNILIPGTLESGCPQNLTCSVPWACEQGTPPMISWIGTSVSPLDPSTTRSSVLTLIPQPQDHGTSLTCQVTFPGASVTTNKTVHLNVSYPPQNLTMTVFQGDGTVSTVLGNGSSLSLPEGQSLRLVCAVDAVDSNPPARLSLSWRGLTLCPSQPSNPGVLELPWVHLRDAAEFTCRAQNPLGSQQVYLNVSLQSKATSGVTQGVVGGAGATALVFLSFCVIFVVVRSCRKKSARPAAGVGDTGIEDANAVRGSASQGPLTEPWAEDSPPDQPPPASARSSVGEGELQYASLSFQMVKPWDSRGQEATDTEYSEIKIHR

Trypanosoma cruzi = experiment: Trypanosoma cruzi phosphomannomutase and mannose-1-phosphate guanylyltransferase assay; format: functional; details: 10 µM
[5] = molecular target: T2, Arginase-2, mitochondrial (Homo sapiens) (UniProt P78540); experiment: in vitro enzyme assay to detect the production of urea directly proportional to the activity of Arginase II; format: functional; details: 33.3 µM; further: in the data most compounds retested in dose-response had high values
T2 sequence (whole entry): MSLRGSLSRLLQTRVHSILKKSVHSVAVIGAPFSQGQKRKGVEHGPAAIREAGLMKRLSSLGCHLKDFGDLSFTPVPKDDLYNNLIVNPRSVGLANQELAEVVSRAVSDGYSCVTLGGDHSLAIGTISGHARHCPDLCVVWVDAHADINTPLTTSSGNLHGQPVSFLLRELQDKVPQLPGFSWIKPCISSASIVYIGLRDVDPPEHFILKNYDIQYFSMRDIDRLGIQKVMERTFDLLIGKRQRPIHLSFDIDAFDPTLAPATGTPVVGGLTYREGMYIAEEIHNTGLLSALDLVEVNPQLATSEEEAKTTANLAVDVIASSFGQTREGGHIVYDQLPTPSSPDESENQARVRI

[6] = molecular target: T3, Proteasome subunit beta (Trypanosoma cruzi) (UniProt O96673); experiment: Trypanosoma cruzi proteasome chymotrypsin-like activity (TcProtChymo) assay.; further: in the data most compounds retested in dose-response had high values; format: functional; details: 9.37 µM
T3 sequence (whole entry): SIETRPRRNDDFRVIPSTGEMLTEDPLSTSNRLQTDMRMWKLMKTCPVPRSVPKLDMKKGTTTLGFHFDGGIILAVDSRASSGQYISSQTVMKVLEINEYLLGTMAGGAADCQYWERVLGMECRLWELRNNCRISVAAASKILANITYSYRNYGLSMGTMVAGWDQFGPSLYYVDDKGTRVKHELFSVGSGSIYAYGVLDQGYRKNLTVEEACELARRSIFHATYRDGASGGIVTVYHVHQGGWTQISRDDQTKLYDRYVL

Homo sapiens = species: Homo sapiens; experiment: To identify inhibition of the IFN signalling (Jak-Stat) pathway via expression of an eGFP reporter gene under the control of an IFN-stimulated response element (ISRE) containing MxA promoter.; format: functional; details: 30 µM
[7] = molecular target: T4, Tyrosyl-tRNA synthetase, putative (Trypanosoma cruzi (strain CL Brener)) (UniProt Q4DSP6); experiment: Trypanosoma cruzi tyrosyl tRNA synthetase (TcYRS) _High Tyrosine SOP; format: functional; details: 30 µM; further: in the data most compounds retested in dose-response had high values
T4 sequence (whole entry): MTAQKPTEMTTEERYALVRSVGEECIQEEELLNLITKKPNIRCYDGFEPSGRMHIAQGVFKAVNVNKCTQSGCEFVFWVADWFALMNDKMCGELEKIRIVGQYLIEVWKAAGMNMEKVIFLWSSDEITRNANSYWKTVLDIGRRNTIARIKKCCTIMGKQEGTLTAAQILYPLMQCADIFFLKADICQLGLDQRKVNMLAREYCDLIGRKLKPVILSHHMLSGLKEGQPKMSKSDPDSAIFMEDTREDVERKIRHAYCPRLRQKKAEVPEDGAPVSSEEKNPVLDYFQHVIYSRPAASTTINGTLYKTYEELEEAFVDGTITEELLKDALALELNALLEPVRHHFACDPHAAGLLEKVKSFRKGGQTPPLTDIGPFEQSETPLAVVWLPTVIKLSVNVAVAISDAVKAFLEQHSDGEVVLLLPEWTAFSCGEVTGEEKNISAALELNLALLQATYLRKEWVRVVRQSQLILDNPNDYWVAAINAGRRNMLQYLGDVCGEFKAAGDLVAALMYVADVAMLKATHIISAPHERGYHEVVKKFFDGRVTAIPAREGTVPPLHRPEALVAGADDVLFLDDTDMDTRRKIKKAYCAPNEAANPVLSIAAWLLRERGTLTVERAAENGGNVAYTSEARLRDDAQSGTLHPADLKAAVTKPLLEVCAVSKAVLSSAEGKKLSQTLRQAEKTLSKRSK

[8] = molecular target: T4, Tyrosyl-tRNA synthetase, putative (Trypanosoma cruzi (strain CL Brener)); experiment: Trypanosoma cruzi tyrosyl tRNA synthetase (TcYRS) SOP; format: functional; details: 30 µM
[9] = molecular target: Chromo domain-containing protein 1 (Saccharomyces cerevisiae (strain ATCC 204508 / S288c) (Baker's yeast)) (UniProt P32657); experiment: ScCHD-1 Enzyme Inhibition Assay; format: functional; details: 30 µM; further: in the data most compounds retested in dose-response had high values
Chromo domain-containing protein 1 (Saccharomyces cerevisiae (strain ATCC 204508 / S288c) (Baker's yeast)), sequence (P32657 whole entry, the tested form may be a part): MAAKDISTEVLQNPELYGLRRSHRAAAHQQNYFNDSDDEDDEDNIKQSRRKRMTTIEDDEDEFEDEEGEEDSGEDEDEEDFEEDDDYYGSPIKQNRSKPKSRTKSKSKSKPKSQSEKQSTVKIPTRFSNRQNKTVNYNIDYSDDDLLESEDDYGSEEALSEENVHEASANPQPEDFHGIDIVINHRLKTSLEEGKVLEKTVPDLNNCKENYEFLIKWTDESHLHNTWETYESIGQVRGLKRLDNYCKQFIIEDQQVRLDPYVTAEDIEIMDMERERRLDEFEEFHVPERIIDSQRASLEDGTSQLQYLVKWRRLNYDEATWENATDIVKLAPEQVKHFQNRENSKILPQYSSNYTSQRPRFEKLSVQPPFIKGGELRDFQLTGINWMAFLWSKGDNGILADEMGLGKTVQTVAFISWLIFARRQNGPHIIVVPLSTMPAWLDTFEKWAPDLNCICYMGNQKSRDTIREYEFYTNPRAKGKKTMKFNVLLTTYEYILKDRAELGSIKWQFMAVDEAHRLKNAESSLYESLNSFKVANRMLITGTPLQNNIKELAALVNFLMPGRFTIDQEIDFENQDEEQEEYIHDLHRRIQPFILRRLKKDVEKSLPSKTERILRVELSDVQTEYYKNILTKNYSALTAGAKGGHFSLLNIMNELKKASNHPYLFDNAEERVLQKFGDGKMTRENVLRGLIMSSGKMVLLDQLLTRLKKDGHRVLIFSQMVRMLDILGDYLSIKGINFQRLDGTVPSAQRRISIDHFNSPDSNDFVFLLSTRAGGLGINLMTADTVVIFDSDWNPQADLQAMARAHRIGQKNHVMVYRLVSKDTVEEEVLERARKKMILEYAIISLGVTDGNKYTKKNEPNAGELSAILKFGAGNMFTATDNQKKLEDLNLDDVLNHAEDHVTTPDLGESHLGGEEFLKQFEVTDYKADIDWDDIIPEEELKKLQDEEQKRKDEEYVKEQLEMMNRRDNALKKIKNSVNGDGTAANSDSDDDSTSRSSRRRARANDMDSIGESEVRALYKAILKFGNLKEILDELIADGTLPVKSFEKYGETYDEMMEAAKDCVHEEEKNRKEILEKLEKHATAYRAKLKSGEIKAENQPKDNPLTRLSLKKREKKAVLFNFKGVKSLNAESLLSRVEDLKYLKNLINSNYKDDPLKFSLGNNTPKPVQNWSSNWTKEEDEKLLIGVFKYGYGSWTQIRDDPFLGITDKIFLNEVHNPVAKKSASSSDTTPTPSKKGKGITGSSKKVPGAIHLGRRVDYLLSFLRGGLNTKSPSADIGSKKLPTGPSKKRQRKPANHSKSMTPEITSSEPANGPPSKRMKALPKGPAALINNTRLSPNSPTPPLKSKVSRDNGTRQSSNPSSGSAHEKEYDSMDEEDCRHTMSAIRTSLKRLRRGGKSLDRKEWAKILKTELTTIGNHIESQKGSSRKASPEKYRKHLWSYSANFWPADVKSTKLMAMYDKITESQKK

Structure (SMILES)	Percent Effect [1] [%]	Percent Effect [2] [%]	Percent Effect [3] [%]	Percent Effect [4] [%]	Percent Effect (Trypanosoma cruzi) [%]	Percent Effect [5] [%]	Percent Effect [6] [%]	Percent Effect (Homo sapiens) [%]	Percent Effect [7] [%]	Percent Effect [8] [%]	Percent Effect [9] [%]
CCCN(Cc1ccccc1)Cn1nc(C)c2c(C)onc2c1=O	-7	10.8	-10.2	25.6	4.62	-4.81	1.98	8.04	5.42	18.5	-13.4
Cc1cnn(CC2CCCN2C(=O)c2cccc(-n3cnnn3)c2)c1 (stereo not given)	-0.0058	2.53	6.56	4.88	-1.79	6.08	-0.573	13.2	2.46	1.27	-1.78
CN(Cc1nnc2n1CCC2)C(=O)Cc1ccc2c(c1)OCCO2	-1.44	13.5	-8.06	-5.38	4.25	-5.21	13.7	10.6	4.43	18.5	-8.36
CC(CNC(=O)c1cccnc1Oc1cccnc1)N(C)C (stereo not given)	-0.805	18.9	-3.66	10.5	6.56	10	12.9	4.67	4.76	17.1	-1.51
CCCc1nc(N2Cc3cnn(Cc4ccc(F)cc4)c3C2)no1	-3.65	5.33	7.03	2.42	-2.04	2.6	14.1	19.7	4.92	11.1	-7.25
CN(Cc1ccc2c(c1)OCO2)Cc1nc2c(cnn2C)c(=O)[nH]1	-3.58	5.26	0.733	-4.42	0.467	-4.32	-0.592	4.07	8.37	6.17	-3.9
CC(NCc1ccncc1)c1cc(F)ccc1N1CCN(C)CC1 (stereo not given)	-1.22	5.41	-10.4	21	6.16	15.6	5.58	-10.1	2.15	11.1	-9.91
O=C(c1cnccn1)N1CCOCC2(CCN(C3CCOCC3)C2)C1 (stereo not given)	-3.59	25.3	-6.88	-0.346	3.54	-0.528	19.4	-1.42	8.47	15.4	-9.96
COc1ncccc1C(=O)NCC(C)Oc1cccnc1 (stereo not given)	-3.65	5.41	1.52	2.58	0.386	1.91	4.83	-3.73	6.88	12.2	-3.26
CCCNC(=O)C1CCN(Cc2csc(C(C)(C)C)n2)CC1	-0.61	10.1	-4.65	-1.57	-4.44	6.08	6.63	12.5	-0.493	8.86	-6.15
Cc1cc(CC(=O)N2CCCC2c2nc(C(C)C)no2)on1 (stereo not given)	-3.03	20.8	-13.1	26.8	8.84	3.97	18.8	5.27	6.32	15.4	-9.95
CCC(C)(C)NC(=O)C1CC(=O)N(CC2CC2)C1 (stereo not given)	-2.71	13.5	9.25	-3.89	-7.15	3.14	11.3	17.7	2.97	-18.3	-7.51
Cc1occc1C(=O)Nc1ccnc(OC2CCOC2)c1 (stereo not given)	-0.474	6.94	-7.48	6.54	4.57	7.95	14.7	3.88	-2.1	2.56	-2.37
O=C(c1cccnc1)N1CCCC(c2cc(C(F)F)n3ncnc3n2)C1 (stereo not given)	-4.9	9.46	12.9	2	-5.53	0.232	7.64	8.61	0	6.49	9.01
CCC1(CO)CCCN(c2ncccc2C#N)C1 (stereo not given)	-4.07	-5.41	-0.35	5.12	-1.74	-3.81	-0.69	19.1	-1.59	0	-3.09
CN(CCc1cccs1)C1CCCN(Cc2noc(C3CC3)n2)C1 (stereo not given)	-1.04	4.17	-15.1	-5.62	2.82	10.2	15.6	-4.89	3.16	7.69	-3.54
O=C(Cc1ccc(F)cc1)N1CCn2cc(Cn3cccn3)nc2C1	-3.25	10.8	5.39	-3.22	-1.66	6.69	8.12	-1.16	5.41	20.5	0.365
CC(=O)NCC(=O)N1CC[C@H](OCC2CC2)[C@@H]1Cc1cccnc1	-0.669	5.33	-3.45	5.96	-2.51	-50	5.47	1.5	1.04	-47.5	-0.336
Cc1noc2ncc(C(=O)N(CC3CCOC3)C3CC3)cc12 (stereo not given)	-0.0275	7.89	-3.99	3.92	-9.59	3.45	7.69	24.4	0.49	4.88	-5.66
Cc1ccc(C(=O)Nc2cc(C(C)C)n[nH]2)cn1	-6.49	5.2	97.8	4.24	-5.06	3.56	10.3	75.7	3.88	9.76	-5.01
